Measured values reported in ChEMBL document CHEMBL3988442, “University of Dundee, Small-Polar-MMV Screening Library” (2021).
For some assays here: Potency and affinity values are given separately.

Legend:
Parameters in all cases: scale not given: direction of the effect not stated beside the values
[1] = molecular target: Protein translocase subunit SecA (Escherichia coli (strain K12)) (UniProt P10408); experiment: Assay to Identify E. coli SecA ATPase Inhibitors; assay type: functional; details: 30 µM
Protein translocase subunit SecA (Escherichia coli (strain K12)), sequence (P10408 whole entry): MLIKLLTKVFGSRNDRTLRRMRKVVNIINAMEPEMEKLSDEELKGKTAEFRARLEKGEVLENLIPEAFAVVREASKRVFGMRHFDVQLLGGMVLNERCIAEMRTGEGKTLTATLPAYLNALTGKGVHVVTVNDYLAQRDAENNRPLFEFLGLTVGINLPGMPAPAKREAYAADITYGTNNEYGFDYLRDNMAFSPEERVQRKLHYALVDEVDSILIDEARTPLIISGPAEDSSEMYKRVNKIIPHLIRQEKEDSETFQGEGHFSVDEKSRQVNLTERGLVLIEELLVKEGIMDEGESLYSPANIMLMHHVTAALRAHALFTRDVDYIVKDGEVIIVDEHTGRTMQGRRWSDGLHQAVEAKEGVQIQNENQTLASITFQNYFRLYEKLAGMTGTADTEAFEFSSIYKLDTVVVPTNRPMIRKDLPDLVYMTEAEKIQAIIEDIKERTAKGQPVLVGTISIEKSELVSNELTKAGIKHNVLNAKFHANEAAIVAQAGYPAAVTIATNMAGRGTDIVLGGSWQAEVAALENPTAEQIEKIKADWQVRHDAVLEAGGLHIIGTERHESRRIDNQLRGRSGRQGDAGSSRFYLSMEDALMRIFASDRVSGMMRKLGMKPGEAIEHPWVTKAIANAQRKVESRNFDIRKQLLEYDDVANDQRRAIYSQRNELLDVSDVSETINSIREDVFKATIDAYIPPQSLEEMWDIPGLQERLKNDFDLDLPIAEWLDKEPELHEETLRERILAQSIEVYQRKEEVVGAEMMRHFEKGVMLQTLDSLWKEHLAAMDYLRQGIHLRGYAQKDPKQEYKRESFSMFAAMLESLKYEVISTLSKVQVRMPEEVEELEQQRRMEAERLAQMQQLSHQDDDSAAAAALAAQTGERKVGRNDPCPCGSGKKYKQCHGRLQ

[2] = molecular target: T1, Ubiquitin-activating enzyme e1, putative (Leishmania donovani (strain BPK282A1)) (UniProt E9BSI1); experiment: Leishmania donovani Ubiquitin Activating Enzyme (LdE1); assay type: functional; details: 30 µM
T1 sequence (whole entry): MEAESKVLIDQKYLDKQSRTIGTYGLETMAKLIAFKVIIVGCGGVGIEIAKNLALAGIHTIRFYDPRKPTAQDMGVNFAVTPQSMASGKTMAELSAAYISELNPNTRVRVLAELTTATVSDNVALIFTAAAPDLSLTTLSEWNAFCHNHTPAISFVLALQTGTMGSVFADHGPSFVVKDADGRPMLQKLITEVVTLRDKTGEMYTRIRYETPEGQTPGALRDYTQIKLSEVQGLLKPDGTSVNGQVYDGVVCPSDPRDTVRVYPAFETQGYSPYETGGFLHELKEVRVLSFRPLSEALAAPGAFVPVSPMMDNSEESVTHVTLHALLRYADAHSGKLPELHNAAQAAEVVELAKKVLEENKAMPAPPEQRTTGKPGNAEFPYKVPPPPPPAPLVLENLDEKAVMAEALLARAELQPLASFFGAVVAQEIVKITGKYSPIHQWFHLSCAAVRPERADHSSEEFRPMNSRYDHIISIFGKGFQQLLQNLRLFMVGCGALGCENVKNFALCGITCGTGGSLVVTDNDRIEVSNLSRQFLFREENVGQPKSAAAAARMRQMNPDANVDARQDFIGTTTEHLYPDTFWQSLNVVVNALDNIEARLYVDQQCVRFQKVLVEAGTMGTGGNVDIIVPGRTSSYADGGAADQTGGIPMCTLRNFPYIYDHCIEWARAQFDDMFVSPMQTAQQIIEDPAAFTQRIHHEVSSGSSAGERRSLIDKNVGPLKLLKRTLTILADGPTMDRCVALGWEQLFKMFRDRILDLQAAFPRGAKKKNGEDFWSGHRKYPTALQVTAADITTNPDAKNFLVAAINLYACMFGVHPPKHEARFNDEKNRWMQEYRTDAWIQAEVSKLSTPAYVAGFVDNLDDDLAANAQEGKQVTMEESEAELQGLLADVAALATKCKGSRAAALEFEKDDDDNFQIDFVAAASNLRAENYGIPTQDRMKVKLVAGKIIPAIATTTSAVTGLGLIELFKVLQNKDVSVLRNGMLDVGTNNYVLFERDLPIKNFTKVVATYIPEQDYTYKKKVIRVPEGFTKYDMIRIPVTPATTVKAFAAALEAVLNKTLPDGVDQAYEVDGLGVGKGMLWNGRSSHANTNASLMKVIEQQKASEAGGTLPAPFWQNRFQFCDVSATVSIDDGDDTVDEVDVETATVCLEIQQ

[3] = molecular target: Sialic acid-binding Ig-like lectin 9 (Homo sapiens) (UniProt Q9Y336); experiment: Hs-Siglec9 ALPHAscreen SOP 20170721; details: 10 µM
Sialic acid-binding Ig-like lectin 9 (Homo sapiens), sequence (Q9Y336 whole entry): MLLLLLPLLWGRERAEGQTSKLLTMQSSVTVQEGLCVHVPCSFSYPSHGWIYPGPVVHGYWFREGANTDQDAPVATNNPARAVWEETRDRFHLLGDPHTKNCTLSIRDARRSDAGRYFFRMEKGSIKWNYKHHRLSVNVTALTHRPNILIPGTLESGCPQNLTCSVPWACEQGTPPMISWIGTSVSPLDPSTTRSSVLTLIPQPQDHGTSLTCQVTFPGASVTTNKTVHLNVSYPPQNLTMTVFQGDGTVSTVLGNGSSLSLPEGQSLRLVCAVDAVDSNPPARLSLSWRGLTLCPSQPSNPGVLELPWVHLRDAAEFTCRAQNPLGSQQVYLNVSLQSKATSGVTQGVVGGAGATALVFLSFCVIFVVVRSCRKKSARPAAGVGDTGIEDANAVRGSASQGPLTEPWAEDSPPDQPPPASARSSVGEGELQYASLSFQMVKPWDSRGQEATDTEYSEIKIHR

Trypanosoma cruzi = experiment: Trypanosoma cruzi phosphomannomutase and mannose-1-phosphate guanylyltransferase assay; assay type: functional; details: 10 µM
[4] = molecular target: T2, Arginase-2, mitochondrial (Homo sapiens) (UniProt P78540); experiment: in vitro enzyme assay to detect the production of urea directly proportional to the activity of Arginase II; assay type: functional; details: 33.3 µM; further: in the data most compounds retested in dose-response had high values
T2 sequence (whole entry): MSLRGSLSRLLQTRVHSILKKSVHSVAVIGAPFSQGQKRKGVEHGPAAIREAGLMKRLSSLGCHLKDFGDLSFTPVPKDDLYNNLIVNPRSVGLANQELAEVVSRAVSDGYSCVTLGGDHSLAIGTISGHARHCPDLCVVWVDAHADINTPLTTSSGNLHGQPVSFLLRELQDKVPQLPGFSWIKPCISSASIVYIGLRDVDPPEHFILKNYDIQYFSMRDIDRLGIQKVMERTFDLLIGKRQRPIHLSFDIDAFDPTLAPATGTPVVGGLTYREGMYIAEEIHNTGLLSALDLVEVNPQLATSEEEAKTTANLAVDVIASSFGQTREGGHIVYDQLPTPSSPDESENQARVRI

[5] = molecular target: T3, Proteasome subunit beta (Trypanosoma cruzi) (UniProt O96673); experiment: Trypanosoma cruzi proteasome chymotrypsin-like activity (TcProtChymo) assay.; further: in the data most compounds retested in dose-response had high values; assay type: functional; details: 9.37 µM
T3 sequence (whole entry): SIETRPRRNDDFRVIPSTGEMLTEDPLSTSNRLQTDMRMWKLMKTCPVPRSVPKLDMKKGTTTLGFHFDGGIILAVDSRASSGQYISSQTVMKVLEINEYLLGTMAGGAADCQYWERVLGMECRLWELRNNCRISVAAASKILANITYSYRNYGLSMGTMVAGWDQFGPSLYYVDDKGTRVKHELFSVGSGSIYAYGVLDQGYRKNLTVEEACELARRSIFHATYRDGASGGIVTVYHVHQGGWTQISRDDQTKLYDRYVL

Homo sapiens = species on record: Homo sapiens; experiment: To identify inhibition of the IFN signalling (Jak-Stat) pathway via expression of an eGFP reporter gene under the control of an IFN-stimulated response element (ISRE) containing MxA promoter.; assay type: functional; details: 30 µM
[6] = molecular target: T4, Tyrosyl-tRNA synthetase, putative (Trypanosoma cruzi (strain CL Brener)) (UniProt Q4DSP6); experiment: Trypanosoma cruzi tyrosyl tRNA synthetase (TcYRS) _High Tyrosine SOP; assay type: functional; details: 30 µM; further: in the data most compounds retested in dose-response had high values
T4 sequence (whole entry): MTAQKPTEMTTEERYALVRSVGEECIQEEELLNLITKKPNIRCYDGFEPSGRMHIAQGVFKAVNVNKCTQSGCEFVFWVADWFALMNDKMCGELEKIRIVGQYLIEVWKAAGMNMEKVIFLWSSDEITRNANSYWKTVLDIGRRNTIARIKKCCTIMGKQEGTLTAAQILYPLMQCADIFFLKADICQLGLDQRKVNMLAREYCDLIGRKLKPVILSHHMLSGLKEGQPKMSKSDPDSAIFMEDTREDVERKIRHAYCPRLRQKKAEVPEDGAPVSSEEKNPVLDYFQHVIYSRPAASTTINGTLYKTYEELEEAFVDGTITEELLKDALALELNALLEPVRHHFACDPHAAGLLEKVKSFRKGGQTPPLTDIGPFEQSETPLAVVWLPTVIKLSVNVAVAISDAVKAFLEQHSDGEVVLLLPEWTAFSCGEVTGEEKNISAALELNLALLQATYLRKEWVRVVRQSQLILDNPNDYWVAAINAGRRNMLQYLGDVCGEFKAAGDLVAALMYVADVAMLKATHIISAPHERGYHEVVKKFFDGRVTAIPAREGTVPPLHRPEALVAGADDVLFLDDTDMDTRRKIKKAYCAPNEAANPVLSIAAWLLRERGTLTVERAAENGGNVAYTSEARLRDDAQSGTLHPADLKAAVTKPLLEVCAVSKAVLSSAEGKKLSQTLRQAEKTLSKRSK

[7] = molecular target: T4, Tyrosyl-tRNA synthetase, putative (Trypanosoma cruzi (strain CL Brener)); experiment: Trypanosoma cruzi tyrosyl tRNA synthetase (TcYRS) SOP; assay type: functional; details: 30 µM
[8] = molecular target: Chromo domain-containing protein 1 (Saccharomyces cerevisiae (strain ATCC 204508 / S288c) (Baker's yeast)) (UniProt P32657); experiment: ScCHD-1 Enzyme Inhibition Assay; assay type: functional; details: 30 µM; further: in the data most compounds retested in dose-response had high values
Chromo domain-containing protein 1 (Saccharomyces cerevisiae (strain ATCC 204508 / S288c) (Baker's yeast)), sequence (P32657 whole entry, the tested form may be a part): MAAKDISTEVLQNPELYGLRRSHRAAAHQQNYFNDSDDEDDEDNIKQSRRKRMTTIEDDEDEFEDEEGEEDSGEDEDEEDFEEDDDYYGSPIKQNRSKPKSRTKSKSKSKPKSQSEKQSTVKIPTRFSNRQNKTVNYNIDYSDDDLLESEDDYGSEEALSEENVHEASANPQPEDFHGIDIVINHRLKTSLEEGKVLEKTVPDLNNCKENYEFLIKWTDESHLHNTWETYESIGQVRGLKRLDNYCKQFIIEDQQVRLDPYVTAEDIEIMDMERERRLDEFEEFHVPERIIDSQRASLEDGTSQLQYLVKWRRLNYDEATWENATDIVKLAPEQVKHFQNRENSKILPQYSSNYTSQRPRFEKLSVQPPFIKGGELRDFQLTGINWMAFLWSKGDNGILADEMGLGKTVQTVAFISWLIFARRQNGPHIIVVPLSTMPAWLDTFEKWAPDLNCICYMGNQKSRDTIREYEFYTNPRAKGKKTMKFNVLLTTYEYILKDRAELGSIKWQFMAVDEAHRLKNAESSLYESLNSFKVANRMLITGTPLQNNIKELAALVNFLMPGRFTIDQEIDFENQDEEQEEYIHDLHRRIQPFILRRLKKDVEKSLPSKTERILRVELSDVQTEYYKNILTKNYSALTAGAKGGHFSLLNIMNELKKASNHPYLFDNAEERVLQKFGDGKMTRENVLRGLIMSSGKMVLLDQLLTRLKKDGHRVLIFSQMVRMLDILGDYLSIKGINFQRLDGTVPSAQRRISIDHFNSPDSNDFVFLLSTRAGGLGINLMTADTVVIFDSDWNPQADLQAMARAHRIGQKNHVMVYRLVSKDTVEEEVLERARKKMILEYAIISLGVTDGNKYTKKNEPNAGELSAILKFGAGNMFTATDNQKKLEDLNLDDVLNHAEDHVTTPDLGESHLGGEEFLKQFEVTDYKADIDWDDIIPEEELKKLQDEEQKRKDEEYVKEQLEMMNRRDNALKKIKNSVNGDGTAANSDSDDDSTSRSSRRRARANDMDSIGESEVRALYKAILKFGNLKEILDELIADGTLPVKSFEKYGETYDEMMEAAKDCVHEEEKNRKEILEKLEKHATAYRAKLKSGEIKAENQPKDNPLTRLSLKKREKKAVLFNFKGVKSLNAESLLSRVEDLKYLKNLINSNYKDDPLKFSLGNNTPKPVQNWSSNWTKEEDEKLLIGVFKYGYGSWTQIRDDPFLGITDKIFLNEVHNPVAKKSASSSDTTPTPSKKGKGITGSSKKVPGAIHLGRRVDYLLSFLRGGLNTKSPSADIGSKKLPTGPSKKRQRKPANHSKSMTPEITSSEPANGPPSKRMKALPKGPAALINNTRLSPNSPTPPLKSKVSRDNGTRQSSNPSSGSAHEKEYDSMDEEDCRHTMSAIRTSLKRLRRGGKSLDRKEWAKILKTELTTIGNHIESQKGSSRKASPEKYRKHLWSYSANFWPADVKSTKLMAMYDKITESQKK

Structure (SMILES) | Percent Effect [1] | Percent Effect [2] | Percent Effect [3] | Percent Effect (Trypanosoma cruzi) | Percent Effect [4] | Percent Effect [5] | Percent Effect (Homo sapiens) | Percent Effect [6] | Percent Effect [7] | Percent Effect [8]
O=C(N1CCCC1)N1CCC2(CCCN(CCOc3ccccc3)C2)C1 (stereo not given) | -5.49% | 16.9% | -3.35% | -2.63% | -1.37% | 12.3% | 15.5% | 1.93% | 2.5% | -13.4%
COc1cccc(-n2nnc(C(=O)N3CCNC(=O)C3)c2C)c1 | -4.4% | 15.4% | -22.9% | 9.11% | 0.41% | 8.96% | 16% | 5.26% | 25.3% | 22.3%
NC(=O)N1CCC2(CC1)CN(Cc1cccnc1)C(=O)CO2 | -0.758% | 11.7% | 1.96% | -0.188% | 1.37% | 8.5% | -22.1% | 10.6% | 15% | -1.18%
c1csc(-c2nc(CN3CCn4c(nnc4C4CC4)C3)co2)c1 | -2.65% | 5.33% | 1.96% | -3.41% | 2.66% | 9.58% | 7.72% | 6.84% | 5.13% | -5.6%
Cc1csc(N2CCCN(C(=O)c3c(C)oc(C)c3C)CC2)n1 | -7.12% | 18.7% | 3.18% | 4.22% | -1.77% | 20.1% | 8.84% | 7.89% | 17.9% | -8.96%
O=C1N(CC2CC2)CCC12CCN(c1ncccn1)CC2 | 2.77% | 16.9% | -4.8% | -3% | 2.74% | 16.7% | 12.4% | 6.76% | 10% | -10.6%
O=C1C[C@H]2[C@@H](CCN2C(=O)Cc2cccs2)N1Cc1cccnc1 | -6.6% | 9.09% | -0.0705% | -1.31% | -4.11% | 13.7% | 8.33% | 6.76% | 7.5% | -3.4%
COc1ccc(-c2nc(CN3CCc4c(ncn4C)C3)cs2)cc1 | -0.999% | -12.8% | -13.6% | 3.66% | 0.41% | 13.4% | 18.6% | 18.7% | 22.9% | 4.88%
Cc1n[nH]c(C)c1C1COCCN1C(=O)c1ccccc1 (stereo not given) | 0.213% | -2.56% | 15% | -3.47% | 8.61% | 3.67% | 20.7% | -1.44% | -1.21% | -0.727%
Cc1cc(C)n(CCC(=O)N2CCCC(n3cncn3)C2)n1 (stereo not given) | -6.39% | 10.7% | 6.15% | 2.01% | -3.99% | 5.68% | -5.14% | 5.79% | 15.4% | -9.86%
c1cc(-c2nc(CN3CCn4c(nnc4C4CC4)C3)cs2)cs1 | 0.225% | -23.1% | -7.08% | 3.47% | -1.64% | 5.55% | 21.9% | 2.39% | 8.43% | 5.73%
COc1cccc(CN2CCCC3(CCN(C(=O)[C@H]4CCCO4)C3)C2)c1 (stereo not given in full) | -5.07% | 3.9% | -0.211% | -0.75% | 3.65% | 4.55% | 0.637% | 12.6% | 15% | -10.7%
COc1ccc(OCCN(C)C(=O)NC(C)c2nncn2C)cc1 (stereo not given) | -4.39% | 10.7% | -0.704% | -5.02% | 5.76% | 15.3% | 17.3% | 3.68% | 12.8% | -6.11%
CS(=O)(=O)NCC1CCCN(C(=O)COCc2ccccc2)C1 (stereo not given) | -1.97% | 15.4% | -3.29% | 4.41% | 6.56% | 1.96% | 17.6% | 0.478% | 20.5% | -5.38%
CNC(=O)N1C[C@H]2C[C@H](C(=O)Nc3ccccc3)[C@@H](C1)O2 | -6.94% | -35.1% | 1.87% | 0.0974% | -3.24% | 11.7% | 1.26% | 4.74% | 10.3% | 13.9%
CNc1ccc(CC2CCCN(C(=O)c3cncnc3C)C2)nn1 (stereo not given) | 3.9% | 12% | -5.1% | -6.31% | 8.41% | 13% | 4.65% | 1.06% | 10% | -22.6%
COCC1CN(Cc2ccc(OC)cc2)Cc2nn(C)cc21 (stereo not given) | 0.916% | 22.1% | -1.55% | -9.45% | 12.2% | 18.4% | 20.9% | 6.84% | 2.56% | -2.71%
CCCc1nc(C)c(C(=O)NCCN2CCN(CC)CC2)s1 | -3.24% | 0% | 11.4% | 0.56% | -2.25% | -1.23% | 5.53% | 6.86% | 9.41% | 3.6%
O=C1COC2(CCN(C(=O)c3ccco3)CC2)CN1Cc1ccccn1 | -3.84% | 16.9% | 2.04% | 0% | 5.48% | 8.84% | -15.4% | 11.6% | 20% | -5.91%
COc1ccc(CN2CCC[C@@H]3CN(C(=O)c4ccco4)C[C@@H]32)cc1 | -4.96% | 11.7% | -12.3% | -3.6% | -4.05% | 17.6% | 3.21% | 3.68% | 10.3% | 0.299%
CCc1nc(C2CCCN2C(=O)c2c[nH]c(C)n2)no1 (stereo not given) | -9.57% | 10.7% | 18.3% | 3.41% | -2.66% | 12.1% | -2.6% | 7.89% | 12.8% | -9.37%
CC(Cn1cccn1)NC(=O)NCc1ccccn1 (stereo not given) | -2.65% | 8% | -5.88% | -5.22% | 1.33% | 7.04% | 13.9% | 1.58% | 10.3% | -11%
Cc1n[nH]c(=O)c2c(NC(=O)CN3CCOC(C)C3)oc(C)c12 (stereo not given) | 1.61% | 17.9% | -15.7% | 1.78% | 4.92% | 16.6% | 25.5% | 3.35% | 18.1% | -6.38%
